Where “and” joins values, the source holds several entries; their conditions need not be identical. Identical values can stand only once. The campaign covered roughly 330,000 compounds. About 1,900 (0.58%) were called active. About 4% were inconclusive and are not listed. The list is a sample of the results. Entries with a potency or affinity are not part of this list. Values without a mark were called inactive. No stated cut-off is given here; in the data, inconclusive means inhibition above about 70% without an active follow-up result; inactive means below that.

This note sets out measurements from PubChem BioAssay AID449762 (Southern Research Specialized Biocontainment Screening …, 2010).

The nature of the assay: M. tuberculosis growth inhibition, HTS (AID 449762).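 Further: bacterial growth assessed after seven days of incubation.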 Conditions: M. tuberculosis H37Rv growth inhibition, 7H9 media; at 25 µM; stronger effect = higher value.
On to `Cc1ccccc1C(=O)N1CCC(C(=O)Nc2nccs2)CC1`, for which the inhibition (commonly the drop in the measured response relative to a control, in per cent) was -0.78%.

As for `CC(=O)N1CCN(C(=O)CN2C(=O)NC(C)(c3ccc4ccccc4c3)C2=O)CC1` (stereo not given), the inhibition was 6.21%. Take `Cc1ccc(CNCC(=O)Nc2ccc(C)cc2Br)cc1`: the inhibition is 2.37%.

Consider `Cc1ccc(NC(=S)Nc2cccc3cnccc23)cc1`, for which the inhibition was 1.12%.

With `S=C(Nc1cccc(Cl)c1)Nc1cccc2cnccc12`, the inhibition was 10%. With `COC(=O)c1cc(C)sc1NC(=O)CN1CCN(C(=O)c2ccco2)CC1`, the inhibition was -5.56%.

`CCOC(=O)c1cc(C)sc1NC(=O)CN1CCN(C(=O)c2ccco2)CC1`: the inhibition was 17%. For `CCCn1nc(C(=O)NNC(=O)c2cc(S(=O)(=O)NC)ccc2Br)c2ccccc2c1=O` the value was -2.51%. With `COC(=O)c1ccc([C@H]2CC(=O)O2)cc1`, the inhibition is -4.85%.

With `O=C(N/N=C/c1ccccn1)c1ccc(NC(=O)c2ccc(F)cc2)cc1`, the inhibition was 2.56%.

Consider `O=C(CSCc1ccc([N+](=O)[O-])cc1)N/N=C/c1cccnc1`, for which the inhibition was 3.16%. `COc1ccc(/C=N/NC(=O)CSCc2ccc([N+](=O)[O-])cc2)cc1OC`: the inhibition is -9.89%.

`COc1cc(C(=O)OCC#N)ccc1OCc1c(C)noc1C`: the inhibition is 9.39%. In the case of `CCOc1cc(NCc2ccccc2)c2ncn(C(C)C)c2c1`, the inhibition is 67.6%. The same measure for `COc1cc(NCc2ccccc2)c2ncn(C(C)C)c2c1`: 1.58%; for `COc1ccccc1CNC(=O)C(CCSC)NS(=O)(=O)c1ccc2c(c1)oc(=O)n2C` (stereo not given): 3.84%. `O=C(C(=O)N1CC=C(c2ccccc2)CC1)c1c[nH]c2ccccc12`: the inhibition was 5.82%. For `O=S(=O)(NCc1ccco1)c1ccc2ccccc2c1`, the inhibition is 10.5%. Consider `Cc1ncsc1CCOC(=O)c1cccc([N+](=O)[O-])c1`, for which the inhibition was 8.02% and -15.9%. For `Cc1ncsc1CCOC(=O)c1ccccc1` the value was 4.41%; for `COC(=O)c1ccc(NC(=O)COc2ccc([N+](=O)[O-])cc2)cc1`, -9.31%. The same measure for `CC(=O)Nc1ccc(NC(=O)COc2ccc([N+](=O)[O-])cc2)cc1`: -3.36%; for `O=C(Nc1ccc(Cl)c(S(=O)(=O)Nc2ccccc2Cl)c1)c1cccs1`: -2.32%; for `CC(C)(C)NCCOCCOc1ccccc1-c1ccccc1`: 5.36%.

Turning to `N#Cc1ccccc1S(=O)(=O)N1CCN(C(=O)[C@H](Cc2ccccc2)NC(=O)c2ccco2)CC1`, the inhibition is -9.05%. The same measure for `CCCCCC[N+](C)(C)CCSSCC[N+](C)(C)CCCCCC`: -17.5%; for `C#CC[N+](C)(C)CCCCCCCCCC`: 6.64%. Regarding `CC(C)(C)c1ccc(S(=O)(=O)N2CCN(CC(O)COCC3CCCO3)CC2)cc1` (stereo not given), the inhibition is 7.79%.

In the case of `Cc1cccc(C)c1-n1c(C)cc(/C=N/NC(N)=S)c1C`, the inhibition was 51.5%. For the compound `Cc1cc(/C=N/NC(N)=O)c(C)n1-c1ccc(F)cc1`, the inhibition was 1.83%. The same measure for `Nc1nc(N)c2nc(-c3ccccc3)c(N)nc2n1`: 16.7%; for `NSc1nc(N)c2nc(-c3ccccc3)c(-c3ccccc3)nc2n1`: 7.97%; for `COc1cccc(/C=N/NC(=O)CCCC(=O)Nc2ccc(Br)cc2)c1`: -7.05%. On to `CCc1ccc(N2CC(C(=O)OCC(=O)Nc3ccc(C(C)=O)cc3)CC2=O)cc1` (stereo not given), for which the inhibition is -5.19%.

With `S=C1NC2=C(CCCC2)C2(CCCCC2)N1`, the inhibition was -1.82%. Regarding `CC(C)(C)NC(=O)NC(=O)CSc1ncccn1`, the inhibition is 4.89%. Take `C=CCn1c(NCc2ccc3c(c2)OCO3)nc2ccccc21`: the inhibition was 1.97%. As for `O=C1OCc2nc3cc4c(cc3c(-c3ccc(F)cc3)c21)OCO4`, the inhibition is 3.09%. The same measure for `COc1ccccc1/C=C/C(=O)Nc1ccc(S(=O)(=O)Nc2cc(C)nc(C)n2)cc1`: 8.18%; for `Cc1cc(NS(=O)(=O)c2ccc(NC(=O)/C=C/c3ccccc3Cl)cc2)no1`: 40.1%; for `O=C(O)/C=C\C(=O)Nc1ccc(N2CCN(c3ccc(F)cc3)CC2)cc1`: 14%.

Turning to `Cn1c(O)c(/C=C2\C=Nc3ccccc32)c(=O)n(C)c1=O`, the inhibition is 3.29%. For `O=c1oc2ccccc2c(O)c1/C=N/c1ncccn1` the value was 4.28%. For `Cc1cc2cc(CNC(=S)Nc3ccc(OC(F)(F)F)cc3)ccc2n1C` the value was -4.09%; for `CCCC[n+]1ccn(-c2nc3ccccc3nc2[N-]S(=O)(=O)c2ccccc2)c1`, -13.6%; for `O=S(=O)([N-]c1nc2ccccc2nc1-n1cc[n+](Cc2ccccc2)c1)c1ccccc1`, 1.97%.

In the case of `O=C(NCCc1ccc(Cl)cc1)C1CCC(CNc2nc(=S)[nH]c3ccccc23)CC1` (stereo not given), the inhibition is 5.86%. With `O=C1OC(CCl)CN1Cc1c(Cl)cccc1Cl` (stereo not given), the inhibition was -11.9%.

Regarding `Cc1nn(Cc2ccccc2Cl)c(C)c1C(=O)NCC(c1cccs1)N1CCOCC1` (stereo not given), the inhibition is 0.07%. Consider `COc1ccc(C)cc1NC(=O)CCN1CCN(c2ccccc2)CC1`, for which the inhibition is 5.54%. As for `Cc1ccc(Cn2c(=N)n(CC(O)c3ccco3)c3ccccc32)cc1` (stereo not given), the inhibition was -10.2%.

Regarding `N=c1n(Cc2ccccc2)c2ccccc2n1CC(O)c1ccco1` (stereo not given), the inhibition was -2.81%. As for `COc1ccc(C(CC(=O)c2ccccc2)S(=O)(=O)c2ccccc2)cc1` (stereo not given), the inhibition is 21.9%.

For `COc1ccc(C(=O)CC(c2ccccc2)S(=O)(=O)c2ccc(C)cc2)cc1` (stereo not given), the inhibition was 11.8%. For `O=[N+]([O-])c1cccc(/C=N/Nc2nc(C(Cl)(Cl)Cl)nc3ccccc23)c1` the value was 4.81%.

Take `COc1ccc(CN=C2NC(=O)CC(C(=O)Nc3ccc(Cl)cc3)S2)cc1` (stereo not given): the inhibition was -3.21%. Consider `O=C(Nc1ccc(S(=O)(=O)Nc2nccc(C3Cc4ccccc4C(=O)O3)n2)cc1)c1ccccc1` (stereo not given), for which the inhibition was 0.33%. With `Cc1cc(C)c(NC(=O)CCCn2c(=O)oc3ccccc32)c(C)c1`, the inhibition was 0.61%. For `Cc1[nH][nH]c(=O)c1C(c1ccc(-c2cccc(C(=O)O)c2)o1)c1c(C)[nH][nH]c1=O`, the inhibition is 0.63%. Regarding `Cc1[nH][nH]c(=O)c1C(c1ccc(-c2cccc(Cl)c2)o1)c1c(C)[nH][nH]c1=O`, the inhibition was 4.79%.
